Spn MK inh: S. pneumoniae mevalonate kinase inhibition; purified MK, PK/LDH-coupled NADH absorbance 340 nm; 0.48% of 65,000 active; AID 555; inhibition, % at 10 µM;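 active = ranked among the strongest by inhibition in the single 10 µM screen, a fixed top-ranked set picked for dose follow-up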
NADH coupling: inhibitors of enzymes used to reach an NAD/NADH endpoint; 0.02% of 65,000 active; IC50, µM (top dose mostly 10 µM); coupled PK/LDH NADH assays, four targets;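 active = single-dose screening hits from any of four coupled enzyme assays that gave an IC50 when retested across doses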;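 also: the DPM-DC format reads NADH fluorescence rather than 340 nm absorbance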
A340 absorber: compound absorbs light at 340 nm; 65,000 tested, under 10 active; AID 708; fold change at 10 µM; compound absorbance at 340 nm, fold over control;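 active = at 10 µM dose, initial 340 nm absorbance at least 2 fold that of control wells; inactive = change under 2 fold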;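 also: initial absorbance extrapolated from kinetic A340 decline of NADH oxidation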
Autofluor 339: intrinsic fluorescence of library compounds, ex339/em460 – biochemical, MLSMR library, data from DPM-DC assay, artefact control, profiling panel; compound autofluorescence, ex339/em460 nm, NADH buffer; hits give high values; 1 = no-compound wells, NADH background; fluorescence fold increase at 10 µM; 5.5% of 65,000 active; AID 709;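 active = at 10 µM, mean starting fluorescence two-fold or more over control wells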;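 also: signal is the first read of a kinetic run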
Spn DPM-DC inh: S. pneumoniae DPM-DC inhibition | purified DPM-DC, PK/LDH coupled NADH fluorescence | 0.49% of 65,000 active | calls only at 10 µM;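 active = the 320 compounds with the highest percent inhibition in the single-dose primary screen, excluding strongly autofluorescent ones, cut at about 32% in these data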;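 also: kinetic rate of NADH fluorescence loss reporting ADP formed by the decarboxylase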
Spn PMK inh: blocks S. pneumoniae phosphomevalonate kinase; 0.49% of 65,000 active; purified PMK, PK/LDH-coupled NADH absorbance 340 nm; inhibition, % at 10 µM;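 active = top-ranked compounds by inhibition in the single 10 µM screen, taking a fixed number of the strongest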
Each line names hits and unclear results; the compound was inactive in the other large screens. Only some compounds are listed: those with a hit (about 6.5% of all), similar ones and a draw of the others.

CCOC(=O)c1[nH]c2cc3c(cc2c1NC(=O)CN1CCC(C)CC1)OCO3	Autofluor 339 2.3 (not shown: Spn DPM-DC inh)
CCN(CC)C(=O)C1CCCN(Cc2ccc(F)c(F)c2)C1 (configuration not stated)	none
Cc1csc2nc(=O)c3ccccc3n12	Autofluor 339 3.7 (not shown: Spn DPM-DC inh)
COc1ccc(-c2nnc(-c3cccnc3)o2)cc1OC	none
CSc1nnc(-c2cnccn2)n1CCCN1CCCC1=O	none
CC1CCN(c2nc(-c3ccco3)c3c(c2C#N)CC(C)(C)OC3)CC1	Autofluor 339 2.07 (not shown: Spn DPM-DC inh)
CCc1c(C)nc(SCC(=O)CC(=O)OC(C)C)c(C#N)c1C	Autofluor 339 2.2
Cc1ccc2nc(SCC(=O)N3CCCC3)[nH]c2c1	none
Cc1ccc(S(=O)(=O)N(CCO)c2cc3c(s2)CCCC3)cc1	none
CCCc1cc(C(=O)Nc2sc3c(c2C(=O)OCC)CCCC3)no1	Autofluor 339 2.1 (not shown: Spn DPM-DC inh)
CCOC(=O)c1cnc(SCC(=O)N2CCN(C(=O)c3ccco3)CC2)nc1N	Spn PMK inh 25
Cc1cc(=O)oc2c(CN(C)Cc3ccccc3)c(O)ccc12	Autofluor 339 3.6 (not shown: Spn DPM-DC inh)
O=C(c1cccnc1)N1CCc2ccccc2C1	Spn PMK inh 34.0
O=C(CSc1ccc2nnc(-c3ccc(F)cc3)n2n1)N1CCOCC1	none
COc1ccccc1OCc1nnc(SCC(=O)N2CCCCC2)n1-c1ccccc1	none
Cc1ccn2cc(CNS(=O)(=O)c3ccc(Cl)s3)nc2c1	none
CCOc1ccc2[nH]c(=O)c(C(c3nnnn3C3CCCCC3)N3CCN(CC)CC3)cc2c1 (configuration not stated)	Autofluor 339 3.74 (not shown: Spn DPM-DC inh)
CN(C)c1ccc(-n2cc3c(=O)n(C)c(=O)n(C)c3c2)cc1	none
COc1cccc(C(=O)Nc2ccc(NC(=O)C(C)C)nc2)c1	Spn DPM-DC inh active
CCOc1ccccc1NC(=O)CSc1nnc(-c2ccccc2Cl)n1Cc1ccco1	none
COc1ccc(Cl)cc1NC(=O)c1ccco1	none
CCOC(=O)Nc1cc2c(C)cc(=O)oc2cc1C	Autofluor 339 3.6
COc1ccc(-n2c(O)c(/C=N/n3cnnc3)c3ccccc3c2=O)cc1	Autofluor 339 2.1 (not shown: Spn DPM-DC inh)
Cn1cnc2c(sc3nc(N4CCOCC4)c4c(c32)CC(C)(C)OC4)c1=O	none (not shown: Spn DPM-DC inh)
CCOc1ccccc1N1CCN(S(=O)(=O)c2ccc3c4c(cccc24)C(=O)N3)CC1	none
COc1ccc(OC)c(-c2cc(C(=O)Nc3cc(C)on3)no2)c1	Autofluor 339 2.75
C=Cn1ccnc1P(=S)(c1ccc2c(c1)c1ccccc1n2CC)c1nccn1C=C	none
CCOc1ccccc1NC(=O)Cn1c(C)cc(COC)c(C#N)c1=O	none
N#Cc1c(N)sc(=S)c2c1CCN(Cc1ccccc1)C2	Autofluor 339 4.3, Spn PMK inh 29 (not shown: Spn DPM-DC inh)
O=C1CC(c2ccccc2)Cc2nc(N3CCc4ccccc43)ncc21 (configuration not stated)	Autofluor 339 3 (not shown: Spn DPM-DC inh)
Cc1cc(-c2cccs2)n[nH]1	none
CCOC(=O)c1ccc2c(c1)nc(SCc1cn3ccsc3n1)n2CC	none
COCCCn1c(=N)c(C(=O)NCC2CCCO2)cc2c(=O)n3cccc(C)c3nc21 (configuration not stated)	Autofluor 339 2.9 (not shown: Spn DPM-DC inh)
Cc1cccc(C)c1NC(=O)C1(NC(=O)C2CCCN2C(=O)OC(C)(C)C)CCCCC1 (configuration not stated)	none
COc1ccccc1N=c1oc2cc(O)ccc2cc1C(N)=O	Autofluor 339 3.6
Cc1occc1C(=O)Nc1nnc(C(F)(F)F)s1	Spn MK inh 59, Spn DPM-DC inh active, Spn PMK inh 74
Cc1onc(-c2c(F)cccc2Cl)c1C(=O)Nc1cccc2nsnc12	Autofluor 339 3
CCC1Oc2ccc(C)cc2N(CC(=O)NCc2cccc(OC)c2)C1=O (configuration not stated)	none
Cc1ccc(-c2oc3ncnc(N)c3c2-c2ccc(C)cc2)cc1	Autofluor 339 3.5 (not shown: Spn DPM-DC inh)
N#C/C(=C\C1CC=CCC1)c1nc2ccccc2[nH]1 (configuration not stated)	Spn DPM-DC inh active
CCOc1ccc(C2C=C(c3ccc(F)cc3)Nc3ncnn32)cc1 (configuration not stated)	Autofluor 339 2.5 (not shown: Spn DPM-DC inh)
Cc1cc(NCCN2CCOCC2)n2nc(C)c(-c3ccc(Cl)cc3)c2n1	Autofluor 339 2.36
Brc1ccccc1-c1nnc(-c2cccnc2)o1	none
O=C(COc1ccccc1)Nc1nnc(-c2ccc(Cl)s2)o1	Autofluor 339 2.1 (not shown: Spn DPM-DC inh)
Cc1cc(C)n(-c2nc3ccccc3n3cnnc23)n1	none
COC(=O)c1ccc(CSc2nnc(-c3ccncc3)n2Cc2ccccc2)o1	none
CCn1c(=O)n(CC(=O)NC2CCCC(C)C2C)c(=O)c2ccccc21 (configuration not stated)	none
COc1ccc(-c2nn(C)c3sc(C(=O)NCc4ccco4)cc23)cc1OC	Autofluor 339 3.1
CCOC(=O)c1cc2c(=O)n3cc(C)ccc3nc2n(Cc2cccnc2)c1=N	Autofluor 339 2.13 (not shown: Spn DPM-DC inh)
Cc1ccc(-c2c(C#N)c(N)nc3c2CCCCC3)o1	Autofluor 339 2
COc1cc2nc(N3CCN(C(=O)C4CCCO4)CC3)nc(N)c2cc1OC (configuration not stated)	Autofluor 339 3.9 (not shown: Spn DPM-DC inh)
O=C(O)CCc1ccc(-c2ccc(Cl)cc2)n1CC(=O)O	none
Clc1ccccc1-c1nnc2sc(-c3ccc4c(c3)OCO4)nn12	Autofluor 339 2.6
CCCCOc1ccc(C(=O)OC(C)CN(C)C)cc1 (configuration not stated)	Autofluor 339 4.99 (not shown: Spn DPM-DC inh)
CNC(=O)c1cc2c(=O)n3cccc(C)c3nc2n(C(C)C)c1=N	Autofluor 339 3.8 (not shown: Spn DPM-DC inh)
COc1cccc(-n2c(SCC(=O)N3CCCC3)nc3c([nH]c4ccccc43)c2=O)c1	none
COc1cccc(-c2nnc(Nc3nc4c(F)cccc4s3)o2)c1	Autofluor 339 4.9 (not shown: Spn DPM-DC inh)
c1ccc(-c2nc3nonc3nc2-c2ccccc2)cc1	none
O=C(NCc1ccc(Cl)cc1)C1CCCN(S(=O)(=O)c2cnc[nH]2)C1 (configuration not stated)	none
CC(C)CC(NS(=O)(=O)c1ccc2c(c1)oc(=O)n2C)C(=O)NCc1cccnc1 (configuration not stated)	none
Cc1ccc2cc3c(nc2c1)N(Cc1ccco1)CC3	Autofluor 339 3.8 (not shown: Spn DPM-DC inh)
CCN(CC)CCCNc1oc(-c2cccc(Cl)c2)nc1C#N	Autofluor 339 3 (not shown: Spn DPM-DC inh)
CC1(C)Oc2ccc3ccc(=O)oc3c2-c2cn[nH]c21	none
c1ccc(-c2nnc(Cn3c4ccccc4c4nc5ccccc5nc43)o2)cc1	Autofluor 339 3.6 (not shown: Spn DPM-DC inh)
CCOc1ccc2oc(-c3ccccc3)c(C(=O)O)c2c1	Autofluor 339 3.9 (not shown: Spn DPM-DC inh)
Clc1ccc(C2Nc3ccccc3-n3cccc32)cc1 (configuration not stated)	Autofluor 339 2.4 (not shown: Spn DPM-DC inh)
